The text below walks through data of PubChem BioAssay (EPA / NIEHS).

Where “and” joins values, the source holds several entries; their conditions need not be identical. Identical values can stand only once. Where a structure was tested more than once in an assay, its records may differ in their call. Calls of active or inactive are those of the source. Rule for the calls: active = hit-call score of the fitted dose curve at least 0.9, where 1 is the maximum; inactive = score below 0.9.

Test [1] is described as follows: CEETOX_H295R_PROG: CeeTox H295R High-throughput Steroidogenesis Assay for Progesterone (PROG) (AID 2283442).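 For AC50: human H295R adrenal cells primed with 10 µM forskolin before dosing; progesterone secreted into medium by H295R cells measured by HPLC-MS/MS.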 The following applies: actives raise or lower the signal. In short, it runs like this:
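Steps: seed H295R cells and let them adhere overnight; prime 48 h with 10 uM forskolin; dose with compound in DMSO at 0.1% final for 48 h; extract medium steroids with MTBE; measure progesterone by LC-MS/MS. MTT viability was run in the same wells.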

A short description of test [2]: CEETOX_H295R_TESTO: CeeTox H295R High-throughput Steroidogenesis Assay for Testosterone (TESTO) (AID 2283457). The following applies: actives raise or lower the signal. In short, it runs like this:
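H295R, passage ≤10, 48 h dosing; media extracted with MTBE → HPLC-MS/MS for testosterone; 7-pt standard curve sets LLOQ/ULOQ; bidirectional fit vs DMSO; MTT viability same wells.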

Read-out in test [3]: Tumor necrosis factor receptor superfamily member 6 (Homo sapiens) (UniProt P25445)
Put plainly: LTEA_HepaRG_FAS: Life Technologies and Expression Analysis (LTEA) Assay for Fas cell surface death receptor (FAS) using HepaRG (AID 2283447). The following applies: mRNA level, 48 h; actives raise or lower the signal. In short, it runs like this:
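FAS transcript level was measured by TaqMan qRT-PCR against three housekeeping genes after 48 h chemical exposure. Cells were HepaRG, 0.5% DMSO vehicle, with a top concentration of 100 uM and half-log dilutions over eight points, in duplicate.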

Read-out in test [4]: Fatty acid synthase (Homo sapiens) (UniProt P49327)
In words: LTEA_HepaRG_FASN: Life Technologies and Expression Analysis (LTEA) Assay for Fatty Acid Synthase (FASN) using HepaRG (AID 2283448). The following applies: mRNA level, 48 h; actives raise or lower the signal. The gist of the method: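 FASN expression changes, up or down relative to 0.5% DMSO, were measured by qRT-PCR in human HepaRG cells after 48 h treatment with chemicals at eight concentrations (half-log steps from 100 uM).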

Read-out in test [5]: Cyclin D2 (CCND2), CCND2 (gene 894)
Put plainly: LTEA_HepaRG_CCND2: Life Technologies and Expression Analysis (LTEA) Assay for Cyclin D2 (CCND2) using HepaRG (AID 2283449). The following applies: mRNA level, 48 h; actives raise or lower the signal. In short, it runs like this:
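Read-out is CCND2 mRNA level measured by qRT-PCR in human HepaRG liver cells and normalised to three housekeeping genes. Chemicals were applied for 48 h at up to 100 uM, with gain or loss fitted relative to 0.5% DMSO.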

Read-out in test [6]: Cyclin Dependent Kinase Inhibitor 1A (CDKN1A), CDKN1A (gene 1026)
Put plainly: LTEA_HepaRG_CDKN1A: Life Technologies and Expression Analysis (LTEA) Assay for Cyclin Dependent Kinase Inhibitor 1A (CDKN1A) using HepaRG (AID 2283450). The following applies: mRNA level, 48 h; actives raise or lower the signal. In short, it runs like this: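 Read-out is CDKN1A mRNA by TaqMan qRT-PCR, normalized to three housekeeping genes and fitted in both directions against the DMSO baseline. Human HepaRG cells were treated 48 h with test chemicals up to 100 uM in half-log steps, 0.5% DMSO.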

Read-out in test [7]: Cyclin D1 (CCND1), CCND1 (gene 595)
In words: LTEA_HepaRG_CCND1: Life Technologies and Expression Analysis (LTEA) Assay for Cyclin D1 (CCND1) using HepaRG (AID 2283451).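 Note: differentiated human HepaRG liver cells in serum-free induction medium; TaqMan qRT-PCR transcript level normalised to ACTB GAPDH and POLR2A housekeeping genes.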 The following applies: mRNA level, 48 h; actives raise or lower the signal. In short, it runs like this:
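HepaRG plated 48 h, medium switched to serum-free induction medium, chemicals added in duplicate (top 100 uM, half-log steps, 0.5% DMSO) for 48 h, cells lysed, RNA measured by TaqMan qRT-PCR.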

Read-out in test [8]: catalase (CAT), CAT (gene 847)
Put plainly: LTEA_HepaRG_CAT: Life Technologies and Expression Analysis (LTEA) Assay for catalase (CAT) using HepaRG (AID 2283452).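 For AC50: TaqMan qRT-PCR signal normalized to ACTB GAPDH and POLR2A housekeeping genes.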 The following applies: mRNA level, 48 h; actives raise or lower the signal. The gist of the method: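 Expression of CAT was quantified by TaqMan qRT-PCR with ACTB/GAPDH/POLR2A normalization after 48 h chemical exposure of HepaRG. Eight-point half-log series, top 100 uM, in 0.5% DMSO; gain or loss fitted against vehicle.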

Read-out in test [9]: flavin-containing dimethylaniline monooxygenases 3 (FMO3), FMO3 (gene 2328)
Put plainly: LTEA_HepaRG_FMO3: Life Technologies and Expression Analysis (LTEA) Assay for flavin-containing dimethylaniline monooxygenases 3 (FMO3) using HepaRG (AID 2283453).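 Note: differentiated human HepaRG liver cells in serum-free induction medium.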 The following applies: mRNA level, 48 h; actives raise or lower the signal. The gist of the method: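 Differentiated HepaRG cells in serum-free induction medium, exposed 48 h in duplicate to 8 half-log concentrations up to 100 uM in 0.5% DMSO. FMO3 mRNA by qRT-PCR, normalized to ACTB, GAPDH, POLR2A; bidirectional fit vs DMSO.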

Read-out in test [10]: Cytochrome P450 (CYP1A1), CYP1A1 (gene 1543)
Put plainly: LTEA_HepaRG_CYP1A1: Life Technologies and Expression Analysis (LTEA) Assay for Cytochrome P450 (CYP1A1) using HepaRG (AID 2283454). The following applies: mRNA level, 48 h; actives raise or lower the signal. The gist of the method: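 HepaRG, 48 h post-plating switched to serum-free induction medium; 8-pt conc-response (top 100 uM, half-log, 0.5% DMSO), duplicates, 48 h. Lysis in RLT, TaqMan qRT-PCR for CYP1A1; gain or loss vs DMSO.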

Read-out in test [11]: CFLAR gene, CFLAR (gene 8837)
In words: LTEA_HepaRG_CFLAR: Life Technologies and Expression Analysis (LTEA) Assay for CFLAR gene using HepaRG (AID 2283455). The following applies: mRNA level, 48 h; actives raise or lower the signal. The gist of the method:
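HepaRG, 48 h exposure, 8-pt conc-response (100 uM top, half-log), 0.5% DMSO vehicle, duplicates. CFLAR expression by qRT-PCR; ACTB/GAPDH/POLR2A normalization; gain or loss fit vs DMSO baseline.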

Read-out in test [12]: Forkhead box O1 (FOXO1), FOXO1 (gene 2308)
In words: LTEA_HepaRG_FOXO1: Life Technologies and Expression Analysis (LTEA) Assay for Forkhead box O1 (FOXO1) using HepaRG (AID 2283456). The following applies: mRNA level, 48 h; actives raise or lower the signal. The gist of the method:
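Readout is FOXO1 transcript level by multiplexed qRT-PCR against three housekeeping genes, curve-fitted in both directions relative to 0.5% DMSO vehicle. Human HepaRG cultures received chemicals for 48 h, up to 100 uM in half-log steps.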

Read-out in test [13]: growth arrest and DNA damage 45 (GADD45A), GADD45A (gene 1647)
In words: LTEA_HepaRG_GADD45A: Life Technologies and Expression Analysis (LTEA) Assay for growth arrest and DNA damage 45 (GADD45A) using HepaRG (AID 2283458). The following applies: mRNA level, 48 h; actives raise or lower the signal. The gist of the method:
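Cells plated and cultured 48 h, switched to serum-free induction medium, then dosed for 48 h (100 uM top, half-log dilutions, 0.5% DMSO). RNA was isolated and transcript measured by Fluidigm qRT-PCR.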

Read-out in test [14]: Forkhead box O3 (FOXO3), FOXO3 (gene 2309)
Put plainly: LTEA_HepaRG_FOXO3: Life Technologies and Expression Analysis (LTEA) Assay for Forkhead box O3 (FOXO3) using HepaRG (AID 2283459). The following applies: mRNA level, 48 h; actives raise or lower the signal. The gist of the method: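 HepaRG, 48 h post-dose; 8 conc., half-log from 100 uM, 0.5% DMSO, duplicates; serum-free induction medium. Readout: FOXO3 mRNA, TaqMan qRT-PCR, housekeeping-normalized. Bidirectional curve fit vs DMSO baseline.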

Read-out in test [15]: ABC Transporter (ABCB1), ABCB1 (gene 5243)
Put plainly: LTEA_HepaRG_ABCB1: Life Technologies and Expression Analysis (LTEA) Assay for ABC Transporter (ABCB1) using HepaRG (AID 2283460). The following applies: mRNA level, 48 h; actives raise or lower the signal. The gist of the method:
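Expression of ABCB1 was quantified by qRT-PCR against three housekeeping genes after human HepaRG cultures received test chemicals for 48 hours. Concentrations spanned eight half-log steps topping at 100 uM in 0.5% DMSO; gain or loss of signal was fitted relative to vehicle.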

Read-out in test [16]: growth arrest and DNA damage 45 (GADD45B), GADD45B (gene 4616)
Put plainly: LTEA_HepaRG_GADD45B: Life Technologies and Expression Analysis (LTEA) Assay for growth arrest and DNA damage 45 (GADD45B) using HepaRG (AID 2283461). The following applies: mRNA level, 48 h; actives raise or lower the signal. In short, it runs like this:
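HepaRG, ~100,000 cells/well, 48 h plating; serum-free induction medium; cpd 100 uM top, half-log x8, 0.5% DMSO, duplicate, 48 h; lysis in RLT, RNA isolation, qRT-PCR; norm ACTB/GAPDH/POLR2A; bidirectional fit vs DMSO.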

Read-out in test [17]: ABC Transporter (ABCC3), ABCC3 (gene 8714)
In words: LTEA_HepaRG_ABCC3: Life Technologies and Expression Analysis (LTEA) Assay for ABC Transporter (ABCC3) using HepaRG (AID 2283462). The following applies: mRNA level, 48 h; actives raise or lower the signal. In short, it runs like this: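 Human HepaRG, 48 h dosing, 8-pt half-log series from 100 uM, 0.5% DMSO vehicle, duplicates. ABCC3 mRNA by TaqMan qRT-PCR, housekeeping-normalized; bidirectional curve fit vs DMSO.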

Read-out in test [18]: ABC Transporter (ABCB11), ABCB11 (gene 8647)
In words: LTEA_HepaRG_ABCB11: Life Technologies and Expression Analysis (LTEA) Assay for ABC Transporter (ABCB11) using HepaRG (AID 2283463). The following applies: mRNA level, 48 h; actives raise or lower the signal. In short, it runs like this: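 ABCB11 transcript levels are read by Fluidigm TaqMan qRT-PCR after 48 h chemical treatment of human HepaRG cells. Concentrations span 100 uM downward in half-log steps with 0.5% DMSO; gain or loss is fitted against DMSO controls.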

Read-out in test [19]: ABC Transporter (ABCC2), ABCC2 (gene 1244)
In words: LTEA_HepaRG_ABCC2: Life Technologies and Expression Analysis (LTEA) Assay for ABC Transporter (ABCC2) using HepaRG (AID 2283464). The following applies: mRNA level, 48 h; actives raise or lower the signal. The gist of the method:
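HepaRG, 48 h post-plating; serum-free induction medium; cpd 8-pt, 100 uM top, half-log, 0.5% DMSO, duplicate, 48 h. Readout: ABCC2 mRNA by qRT-PCR, norm. ACTB/GAPDH/POLR2A. Bidirectional fit vs DMSO baseline.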

Read-out in test [20]: Broad substrate specificity ATP-binding cassette transporter ABCG2 (Homo sapiens) (UniProt Q9UNQ0)
In words: LTEA_HepaRG_ABCG2: Life Technologies and Expression Analysis (LTEA) Assay for ABC Transporter (ABCG2) using HepaRG (AID 2283465). The following applies: mRNA level, 48 h; actives raise or lower the signal. The gist of the method: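 Read-out is ABCG2 mRNA induction or loss quantified by qRT-PCR after 48 h chemical treatment of human HepaRG cells, normalized to three housekeeping genes. Concentrations reached 100 uM top in half-log steps; fitting was bidirectional against 0.5% DMSO.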

Broad substrate specificity ATP-binding cassette transporter ABCG2 (Homo sapiens), sequence (Q9UNQ0 whole entry, looked up): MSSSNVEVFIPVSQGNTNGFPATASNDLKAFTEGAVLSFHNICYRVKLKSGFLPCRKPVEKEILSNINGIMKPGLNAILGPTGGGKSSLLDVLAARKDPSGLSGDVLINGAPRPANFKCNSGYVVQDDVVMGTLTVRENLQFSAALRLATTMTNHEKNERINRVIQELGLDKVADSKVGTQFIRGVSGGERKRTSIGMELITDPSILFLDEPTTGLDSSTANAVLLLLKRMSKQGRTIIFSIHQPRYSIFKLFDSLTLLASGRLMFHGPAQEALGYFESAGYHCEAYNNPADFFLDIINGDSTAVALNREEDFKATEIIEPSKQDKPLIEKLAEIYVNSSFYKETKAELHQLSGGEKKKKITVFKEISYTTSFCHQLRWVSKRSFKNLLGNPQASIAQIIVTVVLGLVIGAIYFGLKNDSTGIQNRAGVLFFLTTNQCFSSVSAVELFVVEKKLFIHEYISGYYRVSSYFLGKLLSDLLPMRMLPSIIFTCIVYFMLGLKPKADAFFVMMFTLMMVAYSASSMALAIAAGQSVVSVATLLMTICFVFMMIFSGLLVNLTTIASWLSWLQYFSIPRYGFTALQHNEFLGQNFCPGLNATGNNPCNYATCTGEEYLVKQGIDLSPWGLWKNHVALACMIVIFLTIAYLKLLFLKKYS
Fatty acid synthase (Homo sapiens), sequence (P49327 whole entry, looked up): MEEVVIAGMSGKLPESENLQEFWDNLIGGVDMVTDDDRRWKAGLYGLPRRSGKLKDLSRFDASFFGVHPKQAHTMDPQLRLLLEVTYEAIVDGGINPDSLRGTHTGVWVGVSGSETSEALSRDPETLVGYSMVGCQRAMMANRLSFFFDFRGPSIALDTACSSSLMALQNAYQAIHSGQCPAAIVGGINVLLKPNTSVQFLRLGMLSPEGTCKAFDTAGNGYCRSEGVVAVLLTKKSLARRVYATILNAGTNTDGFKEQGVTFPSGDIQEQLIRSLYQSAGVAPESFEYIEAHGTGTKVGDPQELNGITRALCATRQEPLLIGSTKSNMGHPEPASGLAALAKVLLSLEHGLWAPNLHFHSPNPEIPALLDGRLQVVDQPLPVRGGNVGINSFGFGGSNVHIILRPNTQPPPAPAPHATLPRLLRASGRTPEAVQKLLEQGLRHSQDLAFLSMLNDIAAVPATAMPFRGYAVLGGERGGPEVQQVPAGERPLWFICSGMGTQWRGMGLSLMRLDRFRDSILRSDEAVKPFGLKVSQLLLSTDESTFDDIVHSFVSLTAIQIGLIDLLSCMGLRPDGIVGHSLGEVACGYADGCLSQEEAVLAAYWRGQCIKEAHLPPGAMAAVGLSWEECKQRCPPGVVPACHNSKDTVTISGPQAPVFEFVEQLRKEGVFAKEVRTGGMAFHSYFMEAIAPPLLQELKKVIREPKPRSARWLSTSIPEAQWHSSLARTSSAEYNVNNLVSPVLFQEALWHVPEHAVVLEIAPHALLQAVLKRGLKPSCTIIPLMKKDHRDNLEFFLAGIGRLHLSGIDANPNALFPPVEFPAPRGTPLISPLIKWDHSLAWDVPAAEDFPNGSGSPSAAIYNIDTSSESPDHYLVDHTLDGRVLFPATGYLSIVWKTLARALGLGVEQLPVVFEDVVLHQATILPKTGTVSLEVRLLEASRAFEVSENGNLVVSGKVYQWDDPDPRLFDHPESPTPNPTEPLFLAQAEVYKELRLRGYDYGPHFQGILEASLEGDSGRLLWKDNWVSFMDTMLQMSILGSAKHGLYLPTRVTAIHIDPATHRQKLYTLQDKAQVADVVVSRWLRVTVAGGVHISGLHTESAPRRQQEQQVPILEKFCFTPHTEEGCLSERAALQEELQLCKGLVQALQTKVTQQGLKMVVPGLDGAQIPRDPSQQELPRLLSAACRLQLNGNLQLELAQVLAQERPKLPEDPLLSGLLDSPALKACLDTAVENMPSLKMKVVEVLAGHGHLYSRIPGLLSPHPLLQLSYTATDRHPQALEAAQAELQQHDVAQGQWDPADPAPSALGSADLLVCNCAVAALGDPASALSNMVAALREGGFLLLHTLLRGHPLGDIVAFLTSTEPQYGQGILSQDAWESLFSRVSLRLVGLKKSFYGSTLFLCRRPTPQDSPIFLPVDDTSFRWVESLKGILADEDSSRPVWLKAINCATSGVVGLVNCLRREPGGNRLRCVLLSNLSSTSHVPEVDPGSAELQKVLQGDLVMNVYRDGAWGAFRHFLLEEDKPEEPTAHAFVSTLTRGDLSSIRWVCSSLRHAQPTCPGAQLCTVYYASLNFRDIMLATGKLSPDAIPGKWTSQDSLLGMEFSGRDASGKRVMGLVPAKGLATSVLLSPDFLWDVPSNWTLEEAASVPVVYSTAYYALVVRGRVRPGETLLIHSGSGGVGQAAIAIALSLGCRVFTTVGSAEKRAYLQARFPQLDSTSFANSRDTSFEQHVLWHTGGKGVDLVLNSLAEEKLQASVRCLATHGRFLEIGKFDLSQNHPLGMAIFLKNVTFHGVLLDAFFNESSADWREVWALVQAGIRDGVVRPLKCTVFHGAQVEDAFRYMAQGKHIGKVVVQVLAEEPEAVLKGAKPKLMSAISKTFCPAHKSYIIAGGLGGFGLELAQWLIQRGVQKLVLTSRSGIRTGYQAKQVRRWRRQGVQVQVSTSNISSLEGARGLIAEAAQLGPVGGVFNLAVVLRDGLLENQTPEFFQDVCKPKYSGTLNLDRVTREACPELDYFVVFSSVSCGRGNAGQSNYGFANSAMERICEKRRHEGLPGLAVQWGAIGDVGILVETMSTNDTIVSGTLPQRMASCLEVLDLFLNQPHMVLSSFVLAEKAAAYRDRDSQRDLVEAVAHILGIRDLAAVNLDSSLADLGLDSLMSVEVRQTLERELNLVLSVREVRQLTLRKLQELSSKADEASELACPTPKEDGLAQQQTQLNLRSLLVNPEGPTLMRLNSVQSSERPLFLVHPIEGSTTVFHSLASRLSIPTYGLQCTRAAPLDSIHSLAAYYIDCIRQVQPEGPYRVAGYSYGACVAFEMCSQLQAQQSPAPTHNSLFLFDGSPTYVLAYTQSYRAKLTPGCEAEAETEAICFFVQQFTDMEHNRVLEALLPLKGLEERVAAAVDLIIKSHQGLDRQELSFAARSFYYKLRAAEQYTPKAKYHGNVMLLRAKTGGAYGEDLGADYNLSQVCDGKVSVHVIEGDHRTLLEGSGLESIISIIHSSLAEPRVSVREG

As to `c1coc(CNc2ncnc3nc[nH]c23)c1`, in [1], the result was inactive.

Consider `CC(=N[Si](C)(C)C)O[Si](C)(C)C`, for which the call in [1] and in [2] was inactive.

For the molecule `CC=CC(=O)C1=C(C)C=CCC1(C)C`, the molecule was classed as inactive in test [1] and in test [2].

What is called AC50 is the concentration at which the activity in the assay is half-maximal. In the case of `c1ccc(OCCOc2ccccc2)cc1`, the AC50 in [1] was 14.3 µM (active).

`OCCCO`: the molecule was classed as inactive in test [1] and in [2].

Take `CC/C(=C(\c1ccccc1)c1ccc(OCCN(C)C)cc1)c1ccccc1`: the AC50 in test [1] is 0.141 µM (active); in test [3] it was 71.4 µM (active); in test [7], 28.1 µM (active) and 38.6 µM (active); in test [8], 51.7 µM (active); in [9], 27.9 µM (active) and 33.7 µM (active); in [10], 26.8 µM (active) and 68.3 µM (active). Besides, the half-maximal activity concentration (AC50) in test [11] was 64.9 µM (active) and 93.4 µM (active); in test [12], 69.8 µM (active); in test [14], 66.8 µM (active); in [15], 76.5 µM (active) and 77.8 µM (active); in test [16], 79.1 µM (active) and 16.7 µM (active); in test [17], 11.2 µM (active) and 23 µM (active). Besides, the AC50 was 26.4 µM (active) and 25.1 µM (active) in test [18]; 82.5 µM (active) and 93.4 µM (active) in [19]. For the same molecule, the molecule was classed as inactive in [1], in test [3], in [4], in test [5], in [6] and in [8]. Moreover, the molecule was called inactive in test [12], in test [13], in test [14] and in [20].
